# Laboratory results published in PubChem BioAssay (NCATS).
# Records with an inconclusive call do not appear. Entries that show only a call come without a potency. Unmarked numbers belong to inactive results. Activity calls are given as the source filed them. Calls follow the shape of the dose curve; as a rule, active = well fitted curve in the direction sought with a large enough effect; inconclusive = small, poorly fitted or top-dose-only effect, or another doubt; inactive = no such curve, though single readings can be large; an effect the other way counts as inactive or inconclusive.
# Assays:
# UISO = experiment: qHTS assay to identify novel small-molecules to repurpose for Merkel cell carcinoma treatment (AID 1296009); conditions: MCC and control cell lines, CellTiter-Glo viability, 72 h; series mostly up to 46 µM; also: nearly all actives have a fitted effect of over 60% in size
# Procedure, shortened: (§1)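 CellTiter-Glo luminescence after 72 hr compound exposure at 37 degree celsius gave cell viability. Libraries NPC and MIPE were run as 8- and 11-point dose responses; RLUs normalized to DMSO (negative) and no-cell (cytotoxicity) controls.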
# WaGa = experiment: as above; conditions: MCC and control cell lines, CellTiter-Glo viability, 72 h; series mostly up to 46 µM
# Procedure, shortened: as §1
# C33A = experiment: Primary qHTS to identify gynecologic anti-cancer compounds using libraries of approved drugs and bioactive compounds (AID 1345084); conditions: Gynecologic cancer cell panel viability, ATPlite luminescence, 48 h; series mostly up to 57.5 µM; also: nearly all actives have a fitted effect of over 55% in size; also: potency is read from the fitted curve at half-maximal effect
# Procedure, shortened: (§2)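 Luminescence from the ATPlite ATP-monitoring reagent indicates viable cell number; lower signal means cytotoxicity. Cells received compound 16 h after seeding and were exposed for 48 h across five concentrations.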
# CAOV3 = experiment: as above; conditions: Gynecologic cancer cell panel viability, ATPlite luminescence, 48 h; series mostly up to 57.5 µM
# Procedure, shortened: as §2
# CASKI = experiment: as above; conditions: Gynecologic cancer cell panel viability, ATPlite luminescence, 48 h; series mostly up to 57.5 µM
# Procedure, shortened: as §2
# Es-2 = experiment: as above; conditions: Gynecologic cancer cell panel viability, ATPlite luminescence, 48 h; series mostly up to 57.5 µM
# Procedure, shortened: as §2
# HeLa = experiment: as above; conditions: Gynecologic cancer cell panel viability, ATPlite luminescence, 48 h; series mostly up to 57.5 µM
# Procedure, shortened: as §2
# Hek293T = experiment: as above; conditions: Gynecologic cancer cell panel viability, ATPlite luminescence, 48 h, control line for the selectivity index; series mostly up to 57.5 µM
# Procedure, shortened: as §2
# JEG-3 = experiment: as above; conditions: Gynecologic cancer cell panel viability, ATPlite luminescence, 48 h; series mostly up to 57.5 µM
# Procedure, shortened: as §2
# OV90 = experiment: as above; conditions: Gynecologic cancer cell panel viability, ATPlite luminescence, 48 h; series mostly up to 57.5 µM
# Procedure, shortened: as §2
# PA-1 = experiment: as above; conditions: Gynecologic cancer cell panel viability, ATPlite luminescence, 48 h; series mostly up to 57.5 µM
# Procedure, shortened: as §2
# SKOV3 = experiment: as above; conditions: Gynecologic cancer cell panel viability, ATPlite luminescence, 48 h; series mostly up to 57.5 µM
# Procedure, shortened: as §2
# Tov-21-G = experiment: as above; conditions: Gynecologic cancer cell panel viability, ATPlite luminescence, 48 h; series mostly up to 57.5 µM
# Procedure, shortened: as §2
# Tov112D = experiment: as above; conditions: Gynecologic cancer cell panel viability, ATPlite luminescence, 48 h; series mostly up to 57.5 µM
# Procedure, shortened: as §2
smiles,measurement,setting,value
CCc1cc2cc(OC)c(OC)cc2c(Cc2ccccc2)n1,Potency,UISO,inactive
same,Potency,WaGa,inactive
same,Potency,C33A,inactive
same,Potency,CAOV3,inactive
same,Potency,CASKI,inactive
same,Potency,Es-2,inactive
same,Potency,HeLa,inactive
same,Potency,Hek293T,inactive
same,Potency,JEG-3,inactive
same,Potency,OV90,inactive
same,Potency,PA-1,inactive
same,Potency,SKOV3,inactive
same,Potency,Tov-21-G,inactive
same,Potency,Tov112D,inactive
CC(=O)c1cc2ccccc2s1,Potency,UISO,inactive
same,Potency,WaGa,inactive
same,Potency,C33A,inactive
same,Potency,CAOV3,inactive
same,Potency,CASKI,inactive
same,Potency,Es-2,inactive
same,Potency,HeLa,inactive
same,Potency,Hek293T,inactive
same,Potency,JEG-3,inactive
same,Potency,OV90,inactive
same,Potency,PA-1,inactive
same,Potency,SKOV3,inactive
same,Potency,Tov-21-G,inactive
same,Potency,Tov112D,inactive
O=C(O)C1CCC1,Potency,UISO,inactive
same,Potency,WaGa,inactive
same,Potency,C33A,inactive
same,Potency,CAOV3,inactive
same,Potency,CASKI,inactive
same,Potency,Es-2,inactive
same,Potency,HeLa,inactive
same,Potency,Hek293T,inactive
same,Potency,JEG-3,inactive
same,Potency,OV90,inactive
same,Potency,PA-1,inactive
same,Potency,SKOV3,inactive
same,Potency,Tov-21-G,inactive
same,Potency,Tov112D,inactive
CC1(C)OC(=O)Nc2ccc(Br)cc21,Potency,UISO,inactive
same,Potency,WaGa,inactive
same,Potency,C33A,inactive
same,Potency,CAOV3,inactive
same,Potency,CASKI,inactive
same,Potency,Es-2,inactive
same,Potency,HeLa,10 µM (active)
same,Potency,Hek293T,inactive
same,Potency,JEG-3,inactive
same,Potency,OV90,inactive
same,Potency,PA-1,inactive
same,Potency,SKOV3,inactive
same,Potency,Tov-21-G,inactive
same,Potency,Tov112D,inactive
COC(=O)C1=C(C)NC(C)=C(C(=O)OCCc2ccc(N3CCN(C(c4ccccc4)c4ccccc4)CC3)cc2)C1c1cccc([N+](=O)[O-])c1 (stereo not given),Potency,UISO,inactive
same,Potency,WaGa,inactive
same,Potency,C33A,inactive
same,Potency,CAOV3,inactive
same,Potency,CASKI,inactive
same,Potency,Es-2,inactive
same,Potency,HeLa,inactive
same,Potency,Hek293T,inactive
same,Potency,JEG-3,inactive
same,Potency,OV90,inactive
same,Potency,PA-1,inactive
same,Potency,SKOV3,inactive
same,Potency,Tov-21-G,inactive
same,Potency,Tov112D,inactive
O=C(O)c1ccc(OCCN2CCCCC2)cc1,Potency,UISO,inactive
same,Potency,WaGa,inactive
same,Potency,C33A,inactive
same,Potency,CAOV3,inactive
same,Potency,CASKI,inactive
same,Potency,Es-2,inactive
same,Potency,HeLa,inactive
same,Potency,Hek293T,inactive
same,Potency,JEG-3,inactive
same,Potency,OV90,inactive
same,Potency,PA-1,inactive
same,Potency,SKOV3,inactive
same,Potency,Tov-21-G,inactive
same,Potency,Tov112D,inactive
CCCc1ccc(OCC(=O)N2CCN(C(=O)COc3ccc(CCC)cc3OC)CC2)c(OC)c1,Potency,UISO,inactive
same,Potency,WaGa,inactive
same,Potency,C33A,inactive
same,Potency,CAOV3,inactive
same,Potency,CASKI,inactive
same,Potency,Es-2,inactive
same,Potency,HeLa,inactive
same,Potency,Hek293T,inactive
same,Potency,JEG-3,inactive
same,Potency,OV90,inactive
same,Potency,PA-1,inactive
same,Potency,SKOV3,inactive
same,Potency,Tov-21-G,inactive
same,Potency,Tov112D,inactive
Cc1cnc(NS(=O)(=O)c2ccc(N)cc2)nc1,Potency,UISO,inactive
same,Potency,WaGa,inactive
same,Potency,C33A,inactive
same,Potency,CAOV3,inactive
same,Potency,CASKI,inactive
same,Potency,Es-2,inactive
same,Potency,HeLa,inactive
same,Potency,Hek293T,inactive
same,Potency,JEG-3,inactive
same,Potency,OV90,inactive
same,Potency,PA-1,inactive
same,Potency,SKOV3,inactive
same,Potency,Tov-21-G,inactive
same,Potency,Tov112D,inactive
CCC(C(=O)OCCN1CCOC(c2ccccc2)C1C)c1ccccc1 (stereo not given),Potency,UISO,inactive
same,Potency,WaGa,inactive
same,Potency,C33A,inactive
same,Potency,CAOV3,inactive
same,Potency,CASKI,inactive
same,Potency,Es-2,inactive
same,Potency,HeLa,inactive
same,Potency,Hek293T,inactive
same,Potency,JEG-3,inactive
same,Potency,OV90,inactive
same,Potency,PA-1,inactive
same,Potency,SKOV3,inactive
same,Potency,Tov-21-G,inactive
same,Potency,Tov112D,inactive
[O-][n+]1cccc(/C(Cl)=N/OC[C@@H](O)CN2CCCCC2)c1,Potency,UISO,inactive
same,Potency,WaGa,inactive
same,Potency,C33A,inactive
same,Potency,CAOV3,inactive
same,Potency,CASKI,inactive
same,Potency,Es-2,inactive
same,Potency,HeLa,inactive
same,Potency,Hek293T,inactive
same,Potency,JEG-3,inactive
same,Potency,OV90,inactive
same,Potency,PA-1,inactive
same,Potency,SKOV3,inactive
same,Potency,Tov-21-G,inactive
same,Potency,Tov112D,inactive
CCCCCCCC(=O)[O-].CCCCCCCC(=O)[O-].[Zn+2],Potency,UISO,inactive
same,Potency,WaGa,inactive
same,Potency,C33A,inactive
same,Potency,CAOV3,inactive
same,Potency,CASKI,inactive
same,Potency,Es-2,inactive
same,Potency,HeLa,inactive
same,Potency,Hek293T,inactive
same,Potency,JEG-3,inactive
same,Potency,OV90,inactive
same,Potency,PA-1,inactive
same,Potency,SKOV3,inactive
same,Potency,Tov-21-G,inactive
same,Potency,Tov112D,inactive
CC(Oc1c(Cl)cccc1Cl)C1=NCCN1 (stereo not given),Potency,UISO,inactive
same,Potency,WaGa,inactive
same,Potency,C33A,inactive
same,Potency,CAOV3,inactive
same,Potency,CASKI,inactive
same,Potency,Es-2,inactive
same,Potency,HeLa,inactive
same,Potency,Hek293T,inactive
same,Potency,JEG-3,inactive
same,Potency,OV90,inactive
same,Potency,PA-1,inactive
same,Potency,SKOV3,inactive
same,Potency,Tov-21-G,inactive
same,Potency,Tov112D,inactive
CC(C)OP(=O)(CP(=O)(OC(C)C)OC(C)C)OC(C)C,Potency,UISO,inactive
same,Potency,WaGa,inactive
same,Potency,C33A,inactive
same,Potency,CAOV3,inactive
same,Potency,CASKI,inactive
same,Potency,Es-2,inactive
same,Potency,HeLa,inactive
same,Potency,Hek293T,inactive
same,Potency,JEG-3,inactive
same,Potency,OV90,inactive
same,Potency,PA-1,inactive
same,Potency,SKOV3,inactive
same,Potency,Tov-21-G,inactive
same,Potency,Tov112D,inactive
CNC(=O)c1cnn(-c2nc(N)c3ncn([C@@H]4O[C@H](CO)[C@@H](O)[C@H]4O)c3n2)c1,Potency,UISO,inactive
same,Potency,WaGa,inactive
same,Potency,C33A,inactive
same,Potency,CAOV3,inactive
same,Potency,CASKI,inactive
same,Potency,Es-2,inactive
same,Potency,HeLa,inactive
same,Potency,Hek293T,inactive
same,Potency,JEG-3,inactive
same,Potency,OV90,inactive
same,Potency,PA-1,inactive
same,Potency,SKOV3,inactive
same,Potency,Tov-21-G,inactive
same,Potency,Tov112D,inactive
NCC[C@H](O)C(=O)N[C@@H]1C[C@H](N)[C@@H](O[C@H]2O[C@H](CN)[C@@H](O)[C@H](O)[C@@H]2O)[C@H](O)[C@@H]1O[C@H]1O[C@H](CO)[C@@H](O)[C@H](N)[C@@H]1O,"activity change, negative = cytotoxicity",UISO,23.5% [at 0.597 µM]
same,"activity change, negative = cytotoxicity",WaGa,23.2% [at 0.597 µM]
same,"activity change, negative = cytotoxicity",C33A,13.2% [at 0.462 µM]
same,"activity change, negative = cytotoxicity",CAOV3,10.2% [at 0.462 µM]
same,"activity change, negative = cytotoxicity",CASKI,11.8% [at 0.462 µM]
same,"activity change, negative = cytotoxicity",Es-2,-2.07% [at 0.462 µM]
same,"activity change, negative = cytotoxicity",HeLa,16.7% [at 0.462 µM]
same,"activity change, negative = cytotoxicity",Hek293T,1.79% [at 0.462 µM]
same,"activity change, negative = cytotoxicity",JEG-3,1.19% [at 0.462 µM]
same,"activity change, negative = cytotoxicity",OV90,-0.567% [at 0.462 µM]
same,"activity change, negative = cytotoxicity",PA-1,20.2% [at 0.462 µM]
same,"activity change, negative = cytotoxicity",SKOV3,13.9% [at 0.462 µM]
same,"activity change, negative = cytotoxicity",Tov-21-G,7.33% [at 0.462 µM]
same,"activity change, negative = cytotoxicity",Tov112D,1.97% [at 0.462 µM]
